# Compounds with a hit are over-represented: about 19% of the library has one in this group of screens.
# ELG1 DNA repair: blocks ELG1-dependent DNA repair in HEK293T cells; AID 504467; HEK293T ELG1-luciferase reporter, luminescence, 16 h; DNA damage induced by 5-fluorouridine; Potency, µM (top dose mostly 46.1 µM), for the others: top-dose activity change, negative = inhibition, hits mostly inhibitors; 330,000 tested, 2.3% active; note: potency is the fitted concentration of half-maximal effect; nearly all actives have a fitted effect of over 55% in size
#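 Reporter activity after DNA damage by 5-fluorouridine is monitored. Compound-treated cells incubate 16 hr at 37 °C, then ONE-Glo is added for 30 min before luminescence reading.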
# DT40 TDP1 no CPT: qHTS for Inhibitors of human tyrosyl-DNA phosphodiesterase 1 (TDP1): qHTS in cells in absence of CPT; DT40 Tdp1-/- hTDP1 cells, no CPT, ATP luminescence, 48 h; Potency, µM (highest dose often 46.2 µM), inactives show top-dose activity change, negative = growth inhibition, usual class: inhibitors; 420,000 tested, 15% active; AID 686978, 2013; note: potency is the fitted concentration of half-maximal effect; nearly all actives have a fitted effect of over 55% in size
#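 Luminescent ATP content (CellTiter-Glo) served as the growth readout. Knockout chicken DT40 cells expressing human TDP1 were exposed to compounds without camptothecin for a minimum 48 hr at 37 °C.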
# IL-1B inflam inh: blocks inflammasome-driven IL-1 beta release; THP-1 LPS/ATP IL-1B secretion, AlphaLISA, 16 h; hits give low values; AID 743279; activity change, % at 57.5 µM; 360,000 tested, 4.7% active; in the data active = activity change below about -50%; inconclusive = mostly about -30% to -49%
#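 Secreted IL-1B measured by AlphaLISA bead assay after 16 h compound exposure of THP-1 cells; compounds (final up to 57.5 uM) added 1 h before LPS (250 ng/mL) and ATP (1.25 mM) stimulation; lower signal means less secretion.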
# TDP1 block: inhibitors of human tyrosyl-DNA phosphodiesterase TDP1. 350,000 tested, 0.28% active. Q9NUW8. recombinant TDP1, AlphaScreen DNA substrate cleavage. Potency, µM (titrated, usually from 130 µM), for the others: at the highest dose activity change, negative = inhibition, most hits filed as inhibitors; note: potency is the fitted concentration of half-maximal effect; nearly all actives have a fitted effect of over 40% in size
# Target sequence (Q9NUW8 whole entry, looked up): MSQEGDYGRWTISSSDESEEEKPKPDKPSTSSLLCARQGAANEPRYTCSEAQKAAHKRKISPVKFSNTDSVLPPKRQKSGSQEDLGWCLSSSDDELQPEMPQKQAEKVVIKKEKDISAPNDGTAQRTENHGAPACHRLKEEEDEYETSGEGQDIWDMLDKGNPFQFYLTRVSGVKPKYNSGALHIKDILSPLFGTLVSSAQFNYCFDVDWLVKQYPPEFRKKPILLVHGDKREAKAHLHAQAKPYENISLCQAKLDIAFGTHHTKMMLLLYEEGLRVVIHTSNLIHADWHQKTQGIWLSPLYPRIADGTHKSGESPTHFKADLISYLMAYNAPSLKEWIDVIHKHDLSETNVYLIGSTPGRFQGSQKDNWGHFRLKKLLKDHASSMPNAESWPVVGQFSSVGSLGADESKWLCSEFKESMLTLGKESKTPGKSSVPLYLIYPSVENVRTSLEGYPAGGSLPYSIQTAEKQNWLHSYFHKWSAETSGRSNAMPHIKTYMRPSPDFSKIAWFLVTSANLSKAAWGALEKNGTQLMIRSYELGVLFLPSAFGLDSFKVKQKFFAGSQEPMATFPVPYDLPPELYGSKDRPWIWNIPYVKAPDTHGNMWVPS
#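 Compounds were preincubated with Tdp1 (1 nM final) for 15 min at room temperature before substrate (15 nM final) started a 5 min reaction; beads (10 ug/ml final) were then added for 10 min before AlphaScreen detection.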
# Giardia kill: Giardia lamblia killing. 340,000 tested, 0.15% active. Giardia lamblia trophozoite viability. AID 540267. activity change, % at 7.66 µM, hits read low; in the data active = activity change below about -80%; inconclusive = between about -30% and that limit;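 note: parasites exposed to compound for two days anaerobically before the ATP read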
#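 Viability, read as ATP luminescence: trophozoites at 100 cells/well, compound added, 48 hrs anaerobic at 37 deg C, then 15-30 min room-temperature development before reading.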
# DT40 TDP1 CPT: growth inhibition of DT40 Tdp1-/-;hTDP1 cells with camptothecin (screen for TDP1 inhibitors). Potency, µM (titrated, usually from 46.2 µM), without a hit: at the top dose activity change, negative = growth inhibition, actives largely listed as inhibitors. AID 686979. chicken DT40 Tdp1-/-;hTDP1 cells + 20 nM CPT, ATP luminescence, 48 h. 420,000 tested, 12% active; note: potency is the fitted concentration of half-maximal effect; nearly all actives have a fitted effect of over 55% in size
#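 Cell growth measured by CellTiter-Glo luminescence after a minimum 48 h, 37 C compound exposure with 20 nM CPT in Tdp1-knockout DT40 cells stably expressing hTDP1, seeded 400/well; qHTS titration format.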
# An asterisk follows results filed as active; ? = inconclusive; / = not tested or not shown; [ ] = another dose, or the depositor's remark. Unless noted, calls come from the whole dose curve; as a rule, active = well fitted curve in the direction sought with a large enough effect; inconclusive = small, poorly fitted or top-dose-only effect, or another doubt; inactive = no such curve, though single readings can be large; an effect the other way counts as inactive or inconclusive. % is set by controls: 0 for no effect and ±100 for the full control effect.
SMILES,ELG1 DNA repair,DT40 TDP1 no CPT,IL-1B inflam inh,TDP1 block,Giardia kill,DT40 TDP1 CPT
COc1ccccc1CCn1c(=O)cnc2cncnc21,/,5.8µM*,/,/,/,4.6µM*
CCc1c(C)sc2c1CCN(C(=O)Nc1ccccc1C(=O)OC)C2c1ccc(OC)cc1 (stereo not given),/,?,/,1%,/,?
CC(C(=O)c1ccc(Br)cc1)[n+]1cccc2ccccc21 (stereo not given),2%,9.2µM*,39,/,-3,10µM*
Cc1cc(C)cc(NC(=O)C(=O)NCC2CCCN2S(=O)(=O)c2cccs2)c1 (stereo not given),-28%,10µM*,-5,/,-9,7.3µM*
O=C(N/N=C/c1ccc2c(c1)OCO2)c1ccc(NC(=O)c2ccc(F)cc2)cc1,-8%,?,-2,-5%,-3,?
CC(C)(C)S(=O)N1Cc2cc(C(=O)NCCCN3CCOCC3)nc(-c3cccc(-c4cc5ccccc5o4)c3)c2[C@@H]1CCO (stereo not given in full),/,18µM*,-9,/,/,13µM*
CC(C)Cn1c(N)c(C(=O)COC(=O)c2ccc3ccccc3n2)c(=O)n(C)c1=O,?,16µM*,11,4%,3,16µM*
COc1ccc(/C=C/C(=O)c2cc(F)ccc2OC(=O)c2ccccc2OC)cc1OC,?,4.6µM*,-100*,4%,-12,4.1µM*
COC(=O)c1ccc(C(=O)OC)c(NC(=O)COC(=O)C2CCC(C(C)(C)C)CC2)c1 (stereo not given),-29%,?,30,2%,-4,23µM*
Cc1cc2c(cc1C)-n1nnnc1C(N(C)CCc1ccccc1)C(=O)N2 (stereo not given),/,15µM*,20,/,/,23µM*
CCCCCCC1=Cc2cc(OC)c(OC)cc2C(C2(C(=O)OCC)CCCC2=O)O1 (stereo not given),/,/,/,-1%[21 µM],/,/
COc1cc(C)c(NC(=O)COc2cccc3c2OC(C)(C)C3)cc1OC,18µM*,12µM*,37,0%,-16,16µM*
COc1ccc([C@H]2C[C@H](O)[C@@H](n3cc(C4CC4)nn3)CN2C(=O)C2CCCCC2)cc1,/,-1%,7,/,/,3%
Cc1cc(C)nc(Sc2nc(Cl)nc(N(c3ccccc3)c3ccccc3)n2)n1,?,?,-97*,1%,-2,?
COC(=O)c1ccc(NC(=O)c2cc3cc(C)ccc3n2C)cc1,/,?,/,-4%,/,-26%
Cc1nn(C(=O)c2ccccc2F)c(C)c1S(=O)(=O)N1CCOCC1,/,-3%,/,7%,/,-4%
CCCN(C(=O)COC(=O)CSc1ccc([N+](=O)[O-])cc1)C1CCS(=O)(=O)C1 (stereo not given),21%,?,0,1%,-21,?
CC[C@H](C)/C=C/C1=CC2=C(Cl)C(=O)[C@@]3(C)OC(=O)C(C(=O)[C@H](C)[C@@H](C)O)=C3C2=CO1,/,18µM*,-3,/,-9,?
O=C(Nc1c(O)c2ccccc2oc1=O)c1cccc(F)c1,/,7%,/,-4%[12.3 µM],/,8%
O=C(CSc1nc2c([nH]c3ccccc32)c(=O)n1-c1ccc(F)cc1)NC1CCCCC1,/,?,/,2%,/,15µM*
Cc1cc(C)c(CN2CCC(n3nccc3NC(=O)C3CCOC3)CC2)cc1C (stereo not given),2%,-1%,5,2%,-5,?
Cc1ccc(CCNC(=O)CCc2cn(Cc3ccccc3C)c3ccccc23)cc1,/,16µM*,/,3%,/,18µM*
CC(C)(C)C(=O)Nc1cc(NC(=O)C(C)(C)C)cc(C(=O)Nc2c[nH]c(=O)[nH]c2=O)c1,/,-10%,/,/,-7,8%
CC1CCC(NC(=O)c2ccc3c(c2)N(Cc2ccccc2F)C(=O)c2ccccc2S3=O)CC1 (stereo not given),/,-23%,/,10%,/,?
COc1cc(C(=O)OCCCN=C2NS(=O)(=O)c3ccccc32)cc(OC)c1OC,?,-8%,9,3%,11,?
SMILES,ELG1 DNA repair,DT40 TDP1 no CPT,IL-1B inflam inh,TDP1 block,Giardia kill,DT40 TDP1 CPT
CCN(CC)CC(=O)c1c[nH]c2ccc(C)cc12,0%,23µM*,11,7%,9,21µM*
O=C(Nc1ccc(-c2csc(Nc3cccc(C(F)(F)F)c3)n2)cc1)c1ccccc1,12µM*,9.2µM*,89,5%,-6,4.6µM*
C[N+]1(CC2COC(c3ccccc3)(C3CCCCC3)O2)CCCCC1 (stereo not given),/,6µM*,/,/,/,-94%
COc1cc(OC)c2c(C)c(CC(=O)NCCc3ccccc3OC)c(=O)oc2c1,/,0%,/,6%,/,6%
CCCCn1cnc2c(=O)[nH]c(N)nc21,/,-23%,/,4%,-1,-5%
Cn1c(/C=N/NC(=O)c2ccccc2Br)nc2ccccc21,-9%,18µM*,-9,6%,2,?
COCCCNC(=S)NNC(=S)Nc1ccccc1,?,-18%,/,-4%,-3,11%
O=C(O)CC1NC(=S)N(Cc2ccccc2)C1=O (stereo not given),/,18µM*,4,/,/,21µM*
CN(CC(=O)Nc1ccc(OC(F)(F)F)cc1)S(=O)(=O)c1cnc[nH]1,?,-15%,34,-1%,4,-9%
Cc1ccc(C)c(NC(=O)CSc2nc3c([nH]c4ccccc43)c(=O)n2-c2ccc(F)cc2)c1,/,13µM*,/,5%,/,15µM*
CC(=O)c1c(C)[nH]c(C(=O)Nc2cccc(C)n2)c1C,?,2%,-1,4%,-27,-6%
O=C(COc1ccccc1)Nc1ccc(S(=O)(=O)N(Cc2ccccc2)c2ccccc2)cc1,/,15µM*,/,6%,/,?
COC(=O)c1ccccc1NC(=O)CSCC(=O)Nc1ccc(F)cc1,?,-13%,-4,-2%,-9,-29%
Cc1ccc(S(=O)(=O)N2CCc3cc(C(=O)N(C)Cc4ccccc4)ccc32)cc1,/,13µM*,/,2%,/,15µM*
O=C(NCc1ccc2c(c1)OCO2)c1ccc2c(c1)OCO2,5%,-4%,-15,/,11,-2%
O=C(CCN1CCCC1)c1cccs1,-9%,1.5µM*,-13,11%,23,0.73µM*
O=C1C=C(c2ccc(-c3ccccc3)c(F)c2)C[C@@H](c2ccc(F)cc2)C1,-15%,?,20,0%,?,?
COCCNS(=O)(=O)c1cc(OC)c(C)cc1C,4%,-1%,15,4%,22,-6%
Cn1c(-c2ccc(F)cc2)cnc1NCc1ccccc1,18%,?,-10,3%,-3,?
CCC(NC(=O)c1ccc2nc(Cc3ccc(OC)cc3)oc2c1)c1ccncc1 (stereo not given),?,3.7µM*,-17,5%,-16,7.3µM*
O=C(NC1CCCCC1)N1CCN(c2ccccc2Cl)CC1,11%,-14%,-30,2%[56.1 µM],7,?

# Compound activity from PubChem BioAssay.
